# Laboratory results: PubChem BioAssay (NCATS)
# Values joined by “and” are separate entries in the source; they are usually repeats but may differ in a detail not shown here. Equal entries are not always repeated. Records with an inconclusive call do not appear. Unmarked numbers belong to inactive results. Active and inactive are the calls of the source. The call rests on the fitted dose curve; in most records, active means well fitted curve in the direction sought with a large enough effect; inconclusive means small, poorly fitted or top-dose-only effect, or another doubt; inactive means no such curve, though single readings can be large or run the other way.
# Experiment: qHTS Assay for Identifying Gametocytocidal Compounds (AID 743244);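 on max response: actives lower the fluorescent signal which means gametocytes are killed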
# Settings: P. falciparum 3D7 stage III-V gametocytes, alamarBlue, 72 h; max response: hits give low values
# In short: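 3D7 gametocytes, stages III–V, 20,000/well; cpd 72 h, 37 °C/5% CO2; + alamarBlue 24 h; fluor. Ex 525/Em 598.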
# On the % scale 0 is the no-effect control and ±100 the full control effect; potency means the concentration at half of the fitted maximal effect.
SMILES,max response,Potency
O=C(O)[C@H](Cc1c[nH]c2ccccc12)N1C(=O)c2ccccc2C1=O,33.4%,
c1ccc2c(CCNc3ccc(Nc4ccncc4)cc3)c[nH]c2c1,,9.35 µM (active)
O=C(NC1CCNCC1)c1[nH]ncc1NC(=O)c1c(Cl)cccc1Cl,,1.32 µM (active) and 2.64 µM (active)
CC(C)C[C@H](NC(=O)CNC(=O)c1cc(Cl)ccc1Cl)B(O)O,,18.7 µM (active)
CC[C@@H]1C(=O)N(C)c2cnc(Nc3ccc(C(=O)NC4CCN(C)CC4)cc3OC)nc2N1C1CCCC1,,2.35 µM (active)
CC(C)=CCCC(C)=CCCC(C)=CCSc1ccccc1C(=O)O,2.41%,
COc1ccc2c(c1)CC[C@@H](CN(C)CC(=O)O)[C@H]2c1ccccc1,4.46%,
COc1cc2c(Oc3ccc(NC(=O)C4(C(=O)Nc5ccc(F)cc5)CC4)cc3F)ccnc2cc1OCCCN1CCOCC1,,18.7 µM (active)
C=CC(=O)Nc1cccc(Oc2nc(Nc3ccc(N4CCN(C)CC4)cc3OC)ncc2Cl)c1,,14.8 µM (active)
COc1cc2ncnc(Nc3ccc(F)c(Cl)c3)c2cc1NC(=O)C=CCN1CCCCC1,,11.8 µM (active)
Cc1cc(Nc2cc(N3CCN(C)CC3)nc(C=Cc3ccccc3)n2)n[nH]1,,8.33 µM (active)
CNc1nccc(-c2cccnc2Oc2cc(C(=O)Nc3cccc(C(F)(F)F)c3)ccc2C)n1,8.44%,
Nc1ccccc1NC(=O)c1ccc(CNC(=O)OCc2cccnc2)cc1,-2.71%,
Cc1cn2c(-c3cn[nH]c3)cnc2c(Nc2ccc(C(=O)N3CCNCC3)cc2F)n1,,23.5 µM (active)
C=CC(=O)Nc1cc2c(Nc3ccc(F)c(Cl)c3)ncnc2cc1C#CC(C)(C)N1CCN(C)CC1,,18.7 µM (active)
Cc1nc2ccc(CN(C)c3ccc(C(=O)N[C@@H](CCC(=O)O)C(=O)O)s3)cc2c(=O)[nH]1,16% and -8.64%,
COc1ccc(C=Cc2cc(OC)c(OC)c(OC)c2)cc1O,18.2%,
CC(C)c1ccc(Cn2ccc3c4c(N)nc(NC5CC5)nc4ccc32)cc1,,14.8 µM (active)
CN[C@H]1CCc2cc(OC)c(OC)c(OC)c2-c2ccc(OC)c(=O)cc21,-7.45%,
COc1cc2nccc(Oc3ccc(NC(=O)C4(C(=O)Nc5ccc(F)cc5)CC4)cc3)c2cc1OC,4.76%,
Nc1nc(Nc2ccc(S(N)(=O)=O)cc2)nn1C(=O)c1c(F)cccc1F,,11.8 µM (active)
Cc1cc(Nc2cc(N3CCN(C)CC3)nc(Sc3ccc(NC(=O)C4CC4)cc3)n2)n[nH]1,,23.5 µM (active)
O=C(NCCS(=O)(=O)c1ccc(C(F)(F)F)cn1)c1ccc(Cl)cc1,12.1%,
CC(C)(C)OC(=O)Nc1ccc(-c2cc(C(=O)NCCCCCCC(=O)NO)no2)cc1,,9.35 µM (active)
CC(C)(C)c1cnc(CSc2cnc(NC(=O)C3CCNCC3)s2)o1,,4.18 µM (active)
O=C(O)c1ccc2cc(-c3ccc(O)c(C45CC6CC(CC(C6)C4)C5)c3)ccc2c1,9.89%,
COc1cc2ncn(-c3cc(OCc4ccccc4C(F)(F)F)c(C(N)=O)s3)c2cc1OC,18.7%,
COc1ccc(OC)c(-c2nnc3ccc(-c4ccc(OC)c(O[C@@H]5CCOC5)c4)nn23)c1,-15.7%,
Cc1ccc(C(=O)Nc2ccc(CN3CCN(C)CC3)c(C(F)(F)F)c2)cc1C#Cc1cnc2cccnn12,,18.7 µM (active)
O=C(O)CO.[NH2-].[NH2-].[Pt+2],-5.78%,
